ChEMBL document CHEMBL1961873, “Compounds: GSK PKIS; Assays: Nanosyn kinase panel” (2012)

What was measured:
[1] = molecular target: Tyrosine-protein kinase Fyn (Homo sapiens) (UniProt P06241); conditions: at 1 µM
[2] = molecular target: Tyrosine-protein kinase HCK (Homo sapiens) (UniProt P08631); conditions: at 0.1 µM
[3] = molecular target: Tyrosine-protein kinase HCK (Homo sapiens) (UniProt P08631); conditions: at 1 µM
[4] = molecular target: Insulin-like growth factor 1 receptor (Homo sapiens) (UniProt P08069); conditions: at 0.1 µM
Sequence of Insulin-like growth factor 1 receptor (Homo sapiens) (P08069 31-736 limits assumed): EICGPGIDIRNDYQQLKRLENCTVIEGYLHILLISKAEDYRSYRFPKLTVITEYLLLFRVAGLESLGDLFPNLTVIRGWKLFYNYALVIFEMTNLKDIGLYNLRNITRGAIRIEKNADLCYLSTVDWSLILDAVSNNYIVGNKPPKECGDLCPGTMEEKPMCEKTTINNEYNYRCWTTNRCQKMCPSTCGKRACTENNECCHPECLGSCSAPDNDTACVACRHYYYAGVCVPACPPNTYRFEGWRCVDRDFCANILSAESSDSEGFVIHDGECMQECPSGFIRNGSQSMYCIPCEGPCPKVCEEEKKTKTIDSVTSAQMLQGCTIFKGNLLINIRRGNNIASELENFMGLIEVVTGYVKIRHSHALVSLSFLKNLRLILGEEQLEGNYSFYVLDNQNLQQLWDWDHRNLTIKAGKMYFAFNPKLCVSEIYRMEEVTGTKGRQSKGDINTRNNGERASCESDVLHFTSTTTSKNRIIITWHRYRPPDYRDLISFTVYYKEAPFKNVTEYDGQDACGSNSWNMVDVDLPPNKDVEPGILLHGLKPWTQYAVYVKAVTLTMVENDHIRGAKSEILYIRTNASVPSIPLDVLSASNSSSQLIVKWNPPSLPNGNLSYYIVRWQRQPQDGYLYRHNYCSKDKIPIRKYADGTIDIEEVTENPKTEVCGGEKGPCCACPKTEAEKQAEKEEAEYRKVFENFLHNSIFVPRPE
Sequence of Insulin-like growth factor 1 receptor (Homo sapiens) (P08069 741-1367 limits assumed): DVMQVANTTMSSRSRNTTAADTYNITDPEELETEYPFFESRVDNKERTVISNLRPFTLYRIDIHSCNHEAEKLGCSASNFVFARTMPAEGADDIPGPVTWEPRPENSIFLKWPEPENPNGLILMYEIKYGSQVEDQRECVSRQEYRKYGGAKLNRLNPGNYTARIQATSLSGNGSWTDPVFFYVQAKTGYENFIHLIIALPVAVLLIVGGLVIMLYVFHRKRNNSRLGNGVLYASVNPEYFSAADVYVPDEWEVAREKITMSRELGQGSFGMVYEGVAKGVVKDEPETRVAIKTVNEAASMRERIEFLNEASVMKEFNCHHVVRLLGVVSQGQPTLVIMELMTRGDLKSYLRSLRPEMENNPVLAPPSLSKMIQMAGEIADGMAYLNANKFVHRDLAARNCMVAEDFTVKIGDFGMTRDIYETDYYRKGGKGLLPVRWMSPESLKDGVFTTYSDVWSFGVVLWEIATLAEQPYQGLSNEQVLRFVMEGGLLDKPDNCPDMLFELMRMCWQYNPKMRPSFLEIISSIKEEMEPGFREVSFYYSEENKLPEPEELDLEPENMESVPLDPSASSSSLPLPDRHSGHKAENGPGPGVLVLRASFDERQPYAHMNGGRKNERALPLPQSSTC

[5] = molecular target: Insulin-like growth factor 1 receptor (Homo sapiens) (UniProt P08069); conditions: at 1 µM
[6] = molecular target: Insulin receptor (Homo sapiens) (UniProt P06213); conditions: at 0.1 µM
Sequence of Insulin receptor (Homo sapiens) (P06213 28-758 limits assumed): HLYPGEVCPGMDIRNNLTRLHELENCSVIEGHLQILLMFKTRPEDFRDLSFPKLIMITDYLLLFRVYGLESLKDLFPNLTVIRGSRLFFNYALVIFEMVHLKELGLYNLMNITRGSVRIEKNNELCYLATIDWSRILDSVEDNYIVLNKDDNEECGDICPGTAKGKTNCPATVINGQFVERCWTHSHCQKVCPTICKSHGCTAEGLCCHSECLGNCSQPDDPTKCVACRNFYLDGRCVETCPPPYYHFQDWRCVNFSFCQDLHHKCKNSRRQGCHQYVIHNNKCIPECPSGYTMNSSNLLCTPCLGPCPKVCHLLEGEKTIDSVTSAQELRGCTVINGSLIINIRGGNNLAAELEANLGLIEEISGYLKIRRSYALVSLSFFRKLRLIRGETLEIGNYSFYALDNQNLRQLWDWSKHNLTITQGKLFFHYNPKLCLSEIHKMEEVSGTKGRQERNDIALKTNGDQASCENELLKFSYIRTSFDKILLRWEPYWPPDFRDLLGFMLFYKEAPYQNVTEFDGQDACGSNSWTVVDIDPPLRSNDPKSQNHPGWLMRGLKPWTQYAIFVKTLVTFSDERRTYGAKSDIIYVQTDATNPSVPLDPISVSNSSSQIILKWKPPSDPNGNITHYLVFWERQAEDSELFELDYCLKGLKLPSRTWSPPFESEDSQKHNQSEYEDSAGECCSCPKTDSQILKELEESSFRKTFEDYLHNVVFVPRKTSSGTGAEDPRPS
Sequence of Insulin receptor (Homo sapiens) (P06213 763-1382 limits assumed): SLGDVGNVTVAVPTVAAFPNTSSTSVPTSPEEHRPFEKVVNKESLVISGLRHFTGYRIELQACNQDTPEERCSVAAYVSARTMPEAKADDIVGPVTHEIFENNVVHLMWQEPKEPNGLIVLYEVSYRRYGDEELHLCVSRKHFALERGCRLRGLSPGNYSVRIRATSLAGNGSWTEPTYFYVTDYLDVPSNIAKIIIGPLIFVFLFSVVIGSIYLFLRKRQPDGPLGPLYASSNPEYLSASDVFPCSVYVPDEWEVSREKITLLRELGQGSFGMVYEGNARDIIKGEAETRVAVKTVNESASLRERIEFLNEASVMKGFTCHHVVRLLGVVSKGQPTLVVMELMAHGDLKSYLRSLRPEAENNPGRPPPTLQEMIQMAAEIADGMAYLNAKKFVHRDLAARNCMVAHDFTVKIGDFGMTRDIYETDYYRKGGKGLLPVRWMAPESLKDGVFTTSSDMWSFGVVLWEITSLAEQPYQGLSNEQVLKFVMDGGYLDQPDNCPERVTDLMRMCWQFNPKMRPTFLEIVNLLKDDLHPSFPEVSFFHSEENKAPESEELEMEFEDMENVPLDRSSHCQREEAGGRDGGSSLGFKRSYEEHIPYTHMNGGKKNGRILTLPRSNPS

[7] = molecular target: Insulin receptor (Homo sapiens) (UniProt P06213); conditions: at 1 µM
[8] = molecular target: Insulin receptor-related protein (Homo sapiens) (UniProt P14616); conditions: at 0.1 µM
Sequence of Insulin receptor-related protein (Homo sapiens) (P14616 27-742 limits assumed): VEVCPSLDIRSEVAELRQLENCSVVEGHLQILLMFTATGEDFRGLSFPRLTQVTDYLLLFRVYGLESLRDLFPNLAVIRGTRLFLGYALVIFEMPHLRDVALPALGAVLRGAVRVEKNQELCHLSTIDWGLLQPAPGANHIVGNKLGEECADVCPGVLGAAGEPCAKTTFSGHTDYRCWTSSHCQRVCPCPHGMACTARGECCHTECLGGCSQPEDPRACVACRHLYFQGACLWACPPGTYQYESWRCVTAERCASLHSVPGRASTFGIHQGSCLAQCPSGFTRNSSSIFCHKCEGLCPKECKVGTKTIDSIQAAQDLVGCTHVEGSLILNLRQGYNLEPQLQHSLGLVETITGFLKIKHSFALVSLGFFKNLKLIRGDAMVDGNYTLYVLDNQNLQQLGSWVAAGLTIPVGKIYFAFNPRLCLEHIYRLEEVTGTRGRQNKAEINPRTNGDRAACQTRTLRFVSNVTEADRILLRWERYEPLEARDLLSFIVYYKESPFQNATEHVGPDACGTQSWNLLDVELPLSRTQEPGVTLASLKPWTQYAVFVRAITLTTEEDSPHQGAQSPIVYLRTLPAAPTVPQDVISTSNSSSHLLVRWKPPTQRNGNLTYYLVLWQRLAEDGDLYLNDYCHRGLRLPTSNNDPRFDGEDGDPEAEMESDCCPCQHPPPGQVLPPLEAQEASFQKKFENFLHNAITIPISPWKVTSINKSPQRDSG
Sequence of Insulin receptor-related protein (Homo sapiens) (P14616 747-1297 limits assumed): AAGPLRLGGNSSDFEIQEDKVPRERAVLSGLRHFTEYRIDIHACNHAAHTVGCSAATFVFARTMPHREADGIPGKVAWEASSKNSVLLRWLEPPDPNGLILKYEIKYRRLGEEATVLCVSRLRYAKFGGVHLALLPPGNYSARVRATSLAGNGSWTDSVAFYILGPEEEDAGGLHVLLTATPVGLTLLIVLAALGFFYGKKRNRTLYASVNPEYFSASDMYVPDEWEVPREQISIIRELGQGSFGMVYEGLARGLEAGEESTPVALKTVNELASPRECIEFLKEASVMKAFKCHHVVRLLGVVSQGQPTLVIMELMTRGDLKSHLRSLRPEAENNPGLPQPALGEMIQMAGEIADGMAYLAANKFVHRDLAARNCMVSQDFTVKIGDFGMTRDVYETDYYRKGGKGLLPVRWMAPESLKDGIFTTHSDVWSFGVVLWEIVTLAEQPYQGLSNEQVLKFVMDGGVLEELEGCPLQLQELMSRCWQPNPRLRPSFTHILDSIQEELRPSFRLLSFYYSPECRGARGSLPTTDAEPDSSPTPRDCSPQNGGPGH

[9] = molecular target: Insulin receptor-related protein (Homo sapiens) (UniProt P14616); conditions: at 1 µM
[10] = molecular target: T1, Tyrosine-protein kinase ITK/TSK (Homo sapiens) (UniProt Q08881); conditions: at 0.1 µM;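 further: mean percent inhibition of ITK from the GSK PKIS screen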
T1 sequence (whole entry): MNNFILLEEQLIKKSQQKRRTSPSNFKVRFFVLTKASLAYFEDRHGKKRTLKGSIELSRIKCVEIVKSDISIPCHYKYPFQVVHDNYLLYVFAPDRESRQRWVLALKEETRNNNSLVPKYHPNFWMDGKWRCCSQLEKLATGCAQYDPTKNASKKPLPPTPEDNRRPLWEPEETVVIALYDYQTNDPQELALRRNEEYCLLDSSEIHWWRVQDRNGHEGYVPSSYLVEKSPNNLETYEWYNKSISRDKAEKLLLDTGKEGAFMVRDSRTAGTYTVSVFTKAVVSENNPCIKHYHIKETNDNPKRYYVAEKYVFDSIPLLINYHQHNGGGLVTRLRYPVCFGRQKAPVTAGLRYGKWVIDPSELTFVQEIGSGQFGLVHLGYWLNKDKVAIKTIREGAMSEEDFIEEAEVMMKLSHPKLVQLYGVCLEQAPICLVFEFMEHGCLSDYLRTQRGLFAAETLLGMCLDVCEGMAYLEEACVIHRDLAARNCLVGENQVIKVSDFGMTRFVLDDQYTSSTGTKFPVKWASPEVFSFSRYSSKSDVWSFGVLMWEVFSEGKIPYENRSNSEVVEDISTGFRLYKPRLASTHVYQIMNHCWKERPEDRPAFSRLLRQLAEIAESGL

Sequence of Tyrosine-protein kinase Fyn (Homo sapiens) (P06241 2-537 limits assumed): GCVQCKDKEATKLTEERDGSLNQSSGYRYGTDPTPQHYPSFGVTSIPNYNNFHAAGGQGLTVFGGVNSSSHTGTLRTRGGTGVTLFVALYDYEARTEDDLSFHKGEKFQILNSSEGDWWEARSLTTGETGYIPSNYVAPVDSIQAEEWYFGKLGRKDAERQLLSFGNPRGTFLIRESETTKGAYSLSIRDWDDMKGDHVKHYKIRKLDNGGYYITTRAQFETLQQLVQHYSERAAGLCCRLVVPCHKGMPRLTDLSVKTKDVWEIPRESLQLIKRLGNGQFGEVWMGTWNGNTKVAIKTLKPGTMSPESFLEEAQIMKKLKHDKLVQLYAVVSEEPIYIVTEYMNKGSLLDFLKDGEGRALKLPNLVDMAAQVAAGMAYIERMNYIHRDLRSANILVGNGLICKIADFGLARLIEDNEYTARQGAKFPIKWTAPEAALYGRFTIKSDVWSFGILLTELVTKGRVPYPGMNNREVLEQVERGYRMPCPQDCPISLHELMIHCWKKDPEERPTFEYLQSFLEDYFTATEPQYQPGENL
Sequence of Tyrosine-protein kinase HCK (Homo sapiens) (P08631 2-526 limits assumed): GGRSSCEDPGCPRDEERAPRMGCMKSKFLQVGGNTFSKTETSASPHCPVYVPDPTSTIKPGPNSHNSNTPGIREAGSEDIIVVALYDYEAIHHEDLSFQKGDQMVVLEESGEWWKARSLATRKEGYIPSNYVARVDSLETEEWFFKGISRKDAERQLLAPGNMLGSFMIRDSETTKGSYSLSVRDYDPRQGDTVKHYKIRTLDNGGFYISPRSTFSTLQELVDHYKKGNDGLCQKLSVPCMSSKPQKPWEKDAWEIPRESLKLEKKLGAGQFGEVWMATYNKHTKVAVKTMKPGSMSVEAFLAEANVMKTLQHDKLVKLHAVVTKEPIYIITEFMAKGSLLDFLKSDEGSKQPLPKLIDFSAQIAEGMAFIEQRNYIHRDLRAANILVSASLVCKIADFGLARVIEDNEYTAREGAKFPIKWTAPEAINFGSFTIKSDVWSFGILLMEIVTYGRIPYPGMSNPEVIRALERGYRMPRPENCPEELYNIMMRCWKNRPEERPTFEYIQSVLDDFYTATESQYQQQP

Row | SMILES | inhibition [1] | inhibition [2] | inhibition [3] | inhibition [4] | inhibition [5] | inhibition [6] | inhibition [7] | inhibition [8] | inhibition [9] | inhibition [10]
1 | COC(=O)c1ccc2c(c1)C(=Cc1cc(Br)c(O)c(Br)c1)C(=O)N2 | 22.5% | 5.59% | 18.3% | 3.29% | 2.72% | 3.96% | 3.99% | 1.56% | 1.64% | 2.44%
2 | [O-][S+]1CCN(Cc2ccc(-c3ccc4ncnc(Nc5ccc(OCc6ccccc6)c(Cl)c5)c4c3)o2)CC1 | 4.61% | 2.6% | 3.96% | 14.4% | 10.7% | 2% | 3.55% | -1.65% | 0.75% | 0.08%
3 | Cc1ccc(C(=O)NC2CC2)cc1-c1ccc2[nH]ncc2c1 | 0.93% | -3.84% | -2.13% | 29.6% | -5.48% | 0.44% | -2.94% | -3.94% | -4.42% | -2.18%
4 | O=C(Nc1ccc(Oc2ccc3[nH]c(NC(=O)c4ccco4)nc3c2)cc1)Nc1cc(C(F)(F)F)ccc1F | 19.9% | 7.54% | 47.3% | -8.65% | -5.27% | 1.23% | 1.66% | 0.43% | 0.25% | -2.86%
5 | CCS(=O)(=O)c1ccc(OC)c(Nc2ncc(-c3cccc(OC)c3)o2)c1 | 76.5% | 21.1% | 67.2% | 2.1% | 4.95% | 0.3% | 5.78% | 3.08% | 3.36% | 1.61%
6 | c1ccc(Nc2ncc(-c3ccccc3)o2)cc1 | 15.1% | 6.83% | 13.3% | 7.16% | 5.2% | 4.8% | 6.98% | 2.31% | 2.61% | 0.38%
7 | Cc1ccc(Nc2ccnc(Nc3cccc(C(N)=O)c3)n2)cc1O | 89.4% | 58.8% | 83.5% | -3.28% | 17.2% | 3.53% | 13.7% | 2.88% | 3.49% | -2.42%
8 | COc1cccc(-n2nc(C)c3c(N/N=C(\C)c4ccncc4)ncnc32)c1 | 4.54% | 1.01% | 3.38% | -0.28% | 0.73% | 2.42% | 0.25% | -2% | -2.33% | 0.43%
9 | Cc1nc(-c2ccccc2)n2nc(NCCCN3CCOCC3)ncc12 | 4.98% | 3.98% | 4.67% | 3.15% | 1.6% | 0.32% | 2.69% | -0.73% | 1.44% | 0.99%
10 | Nc1ccc(C#Cc2cncnc2Nc2ccc(OCc3cccc(F)c3)c(Cl)c2)cc1 | 1.14% | 4.6% | 5.04% | 1.78% | -0.29% | 1.22% | 2.12% | 2.27% | 2.76% | 0.59%
11 | CS(=O)(=O)CCNCc1nc(-c2ccc3ncnc(Nc4ccc(OCc5cccc(C(F)(F)F)c5)cc4)c3c2)cs1 | 3.35% | 3.91% | 5.68% | 4.43% | 3.36% | 1.31% | 3.15% | -0.71% | 1.53% | 1.21%
12 | NS(=O)(=O)c1ccc(-c2cc3ccncc3cc2OCc2ccccc2)cc1 | 3.52% | 4.9% | 6.46% | 1.47% | 2.17% | 4.34% | 5.38% | 2.36% | 2.61% | 0.77%
13 | COc1cc2ncn(-c3cc(OCc4ccccc4S(C)(=O)=O)c(C#N)s3)c2cc1OC | 76.8% | 16.2% | 61.8% | 4.3% | 5.83% | 5.14% | 5.1% | 3.69% | 3.13% | 2.84%
14 | OCc1ccc(-c2nc(-c3ccccn3)c(-c3ccc4c(c3)OCO4)[nH]2)cc1 | 5.01% | 9.2% | 9.7% | 1.56% | 4.7% | 3.33% | 2.79% | 4.43% | 1.6% | 1.59%
15 | N#Cc1c(NC(=O)c2ccccc2F)sc2c1CCCC2 | 3.17% | -1.54% | 0.95% | -4.1% | 0.01% | 1.34% | -1.12% | -1.06% | -1.27% | -1%
16 | CCS(=O)(=O)c1ccc(OC)c(Nc2nccc(N(C)c3ccc4c(C)n[nH]c4c3)n2)c1 | 65% | 39.5% | 72.1% | 12.5% | 12.5% | 3.36% | 4.35% | 1.12% | 4.55% | 0.31%
17 | CN(c1ccc(NC(=O)Nc2ccc(OC(F)(F)F)cc2)cc1)c1ccnc(Nc2cccc(S(N)(=O)=O)c2)n1 | 53.5% | 25.2% | 77.3% | -1.04% | 0.46% | 1.9% | 2.39% | 0.67% | 3.26% | 10.6%

Row | SMILES | inhibition [1] | inhibition [2] | inhibition [3] | inhibition [4] | inhibition [5] | inhibition [6] | inhibition [7] | inhibition [8] | inhibition [9] | inhibition [10]
18 | CC(C)c1ccc2c(c1)NC(=O)/C2=N/Nc1ccc(S(N)(=O)=O)cc1 | 7.54% | 0.57% | 11% | -0.14% | 1.33% | 4% | 1.87% | -1.32% | -1.93% | 0.01%
19 | NS(=O)(=O)c1cccc(-c2cc3ccncc3cc2OCc2ccccc2)c1 | 4.87% | 7.87% | 11.1% | 9.68% | 10.4% | 2.6% | 4.4% | 2.82% | 1.54% | 1.77%
20 | Cc1ccc(NC(=O)CC2CC2)cc1-c1ccc(C(=O)NCC2CC2)cc1 | 5.9% | 9% | 10.3% | 1.36% | 2.09% | 2.71% | 5.25% | 2.99% | 3.28% | 1.08%
21 | Nc1nccc(-c2c(-c3ccc(F)cc3)nn3cc(C(F)(F)F)ccc23)n1 | 2.33% | -0.1% | -0.25% | -1.56% | 1.35% | 1.38% | 2.01% | 1.17% | 1.01% | -1.78%
22 | C[C@@H](Oc1cc(-n2cnc3ccc(OCC4CCN(C)CC4)cc32)sc1C(N)=O)c1ccccc1C(F)(F)F | 12.6% | 3.31% | 32.6% | -4.89% | -1.61% | -0.09% | 1.24% | -3.02% | -2.86% | -1.81%
23 | COC(=O)c1cncc(/C=C/c2c(C)cc(O)cc2C)c1 | 20% | 8.77% | 37.5% | 2.87% | 2.99% | 3.1% | 0.15% | 5.13% | 2.83% | 0.96%
24 | CCn1c(-c2nonc2N)nc2ccc(F)cc21 | 4.14% | 4.97% | 7.63% | 4.55% | 8.11% | 5.06% | 5.22% | 4.24% | 3.56% | 2.15%
25 | Cc1ccc(O)cc1Nc1ccnc2ccc(S(C)(=O)=O)cc12 | 94.1% | 87.2% | 89.9% | 4.41% | 3.85% | 6.63% | 8.39% | 3.29% | 3.19% | 1.1%
26 | C[C@@H](Oc1cc(-n2cnc3ccc(OC[C@@H](O)CO)cc32)sc1C(N)=O)c1ccccc1Cl | 5.15% | -0.15% | 6.39% | -1.52% | -0.34% | 0.87% | 0.26% | -2.17% | -2.11% | 0.28%
27 | COc1cc2ncnc(Nc3ccc(C)c(O)c3)c2cc1OC | 56.2% | 44.9% | 75.1% | 12.2% | 11% | 5.04% | 6.96% | 2.18% | 3.05% | 1.63%
28 | NC(=O)c1sc(-n2cnc3ccccc32)cc1OCc1ccccc1Br | 6.19% | 4.21% | 7.03% | 1.53% | 3.04% | 3.07% | 5.25% | 1.82% | 3.4% | 1.35%
29 | NS(=O)(=O)c1ccc(N/N=C2\C(=O)Nc3ccc(Cl)cc32)cc1 | 8.06% | 5% | 11.4% | 6.7% | 4.64% | 1.04% | 2.77% | 3.26% | 3.42% | 0.97%
30 | FC(F)(F)c1ccc(-c2nn3ncccc3c2-c2ccnc(Nc3ccc4c(c3)OCCO4)n2)cc1 | 21.2% | 0.59% | 15.1% | -3.01% | -2.92% | 0.23% | 0.63% | -0.78% | 0.97% | 5.77%
31 | CCOc1nccc2c1nc(-c1nonc1N)n2CC | 3.27% | 4.58% | 11.4% | 7.26% | 7.09% | 0.75% | -1.17% | 1.03% | 2.48% | 1.74%
32 | CS(=O)(=O)Nc1cccc(-c2ccc3c(NC(=O)C4CC4)n[nH]c3c2)c1 | 3.25% | 3.53% | 3.03% | 1.3% | -1.63% | 2.96% | 4.14% | -0.36% | -1.26% | 0.53%
33 | COc1ccc2ncnc(Nc3ccc(OCc4ccccc4)cc3)c2c1 | 10.2% | 2.78% | 8.33% | 0.69% | 0.08% | 0.98% | 3.05% | 1.39% | 2.07% | 0.5%
34 | Nc1nccc(-c2c(-c3ccc(F)cc3)ncn2CCCN2CCOCC2)n1 | 4.47% | 5.16% | 6.92% | 9.8% | 8.95% | 0.02% | 3.74% | 2.13% | 5.23% | 1.35%
